Data as given in the supplement of paper PMC11732987, “Enantioselective OTUD7B fragment discovery through chemoproteomics screening and high-throughput optimisation” (Communications Chemistry, 2025).

Key:
Experiment in all cases: log2 ratio of Biotin-Ahx-Ub-VS probe labelling (fragment/DMSO); higher = less target engagement (more negative = stronger competition), active = hit call of the paper (q ≤ 0.05, log2 ratio ≤ -1)
Details in all cases: compound concentration: 200 uM; treatment time: 3 h
USP34 = USP34 (UniProt Q70CQ2)
Procedure, shortened: (§1)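 Labelled DUBs from HEK293T lysate were NeutrAvidin-enriched, digested with LysC and trypsin, and run by diaPASEF LC-MS/MS. Before that, each 495 µg sample in Tris/CHAPS/IGEPAL buffer with protease inhibitors was treated in triplicate with fragment at 200 µM or vehicle for 3 h, then with Biotin-Ahx-Ub-VS at 0.5 µM final for 1 h. Values are average log2 ratios of fragment over vehicle by unpaired t-test, based on global-median-normalised Spectronaut label-free quantities from proteins with ≥2 unique peptides.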

USP36 = target: T1, USP36 (UniProt Q9P275)
T1 sequence (whole entry): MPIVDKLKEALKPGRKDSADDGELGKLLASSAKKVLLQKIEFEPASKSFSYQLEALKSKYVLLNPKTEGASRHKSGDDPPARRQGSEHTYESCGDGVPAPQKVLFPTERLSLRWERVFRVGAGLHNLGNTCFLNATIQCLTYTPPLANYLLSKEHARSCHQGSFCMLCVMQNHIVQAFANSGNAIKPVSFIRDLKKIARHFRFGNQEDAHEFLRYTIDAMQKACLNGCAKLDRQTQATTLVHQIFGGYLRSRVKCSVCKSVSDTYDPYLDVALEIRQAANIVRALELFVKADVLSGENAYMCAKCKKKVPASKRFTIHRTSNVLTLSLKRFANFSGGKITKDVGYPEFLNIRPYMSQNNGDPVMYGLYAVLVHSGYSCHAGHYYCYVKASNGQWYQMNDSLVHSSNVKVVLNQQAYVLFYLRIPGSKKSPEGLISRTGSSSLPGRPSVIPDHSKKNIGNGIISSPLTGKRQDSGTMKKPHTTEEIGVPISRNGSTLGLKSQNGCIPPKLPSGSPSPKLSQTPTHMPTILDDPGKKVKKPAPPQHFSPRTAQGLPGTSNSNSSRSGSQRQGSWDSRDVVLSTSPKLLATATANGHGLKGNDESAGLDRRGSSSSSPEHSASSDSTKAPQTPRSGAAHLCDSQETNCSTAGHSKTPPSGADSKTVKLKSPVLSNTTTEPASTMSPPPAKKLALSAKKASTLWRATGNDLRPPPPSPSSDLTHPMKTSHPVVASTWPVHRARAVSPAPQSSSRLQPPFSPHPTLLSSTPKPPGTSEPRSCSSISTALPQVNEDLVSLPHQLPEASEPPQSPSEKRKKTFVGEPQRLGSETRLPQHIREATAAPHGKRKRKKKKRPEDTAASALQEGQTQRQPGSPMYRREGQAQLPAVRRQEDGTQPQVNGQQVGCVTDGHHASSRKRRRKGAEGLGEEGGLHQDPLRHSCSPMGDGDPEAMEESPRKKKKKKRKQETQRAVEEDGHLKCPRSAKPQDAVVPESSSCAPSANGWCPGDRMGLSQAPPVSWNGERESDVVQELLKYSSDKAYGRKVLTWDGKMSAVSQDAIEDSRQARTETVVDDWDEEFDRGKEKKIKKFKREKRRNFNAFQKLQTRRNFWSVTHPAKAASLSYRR
Procedure, shortened: as §1

USP38 = target: T2, USP38 (UniProt Q8NB14)
T2 sequence (whole entry): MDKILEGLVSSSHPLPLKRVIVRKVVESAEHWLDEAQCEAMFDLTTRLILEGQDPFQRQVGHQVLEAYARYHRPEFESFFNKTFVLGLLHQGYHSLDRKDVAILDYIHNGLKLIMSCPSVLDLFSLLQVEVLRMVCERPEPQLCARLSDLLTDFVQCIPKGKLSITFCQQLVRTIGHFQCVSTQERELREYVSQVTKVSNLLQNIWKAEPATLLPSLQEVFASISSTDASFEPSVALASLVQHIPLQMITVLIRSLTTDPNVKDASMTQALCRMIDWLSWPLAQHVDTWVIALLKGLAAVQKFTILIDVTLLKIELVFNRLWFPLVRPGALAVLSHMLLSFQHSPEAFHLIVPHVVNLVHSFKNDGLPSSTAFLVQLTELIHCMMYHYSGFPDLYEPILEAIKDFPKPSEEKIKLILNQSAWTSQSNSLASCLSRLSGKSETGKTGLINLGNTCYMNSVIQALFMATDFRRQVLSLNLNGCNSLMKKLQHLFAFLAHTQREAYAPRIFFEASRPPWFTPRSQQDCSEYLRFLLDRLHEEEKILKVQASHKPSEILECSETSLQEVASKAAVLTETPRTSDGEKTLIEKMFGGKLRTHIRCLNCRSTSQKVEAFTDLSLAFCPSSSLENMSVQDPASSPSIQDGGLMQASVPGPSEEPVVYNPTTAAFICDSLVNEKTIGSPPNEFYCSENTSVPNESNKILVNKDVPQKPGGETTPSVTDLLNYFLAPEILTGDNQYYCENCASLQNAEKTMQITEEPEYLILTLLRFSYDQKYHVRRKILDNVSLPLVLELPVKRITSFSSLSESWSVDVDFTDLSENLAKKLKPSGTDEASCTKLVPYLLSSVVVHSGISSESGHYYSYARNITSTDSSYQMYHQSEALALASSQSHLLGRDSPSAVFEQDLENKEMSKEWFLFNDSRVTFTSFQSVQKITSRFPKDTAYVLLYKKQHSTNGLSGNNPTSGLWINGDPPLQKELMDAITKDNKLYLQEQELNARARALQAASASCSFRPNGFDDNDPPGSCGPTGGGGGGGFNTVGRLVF
Procedure, shortened: as §1

USP39 = target: T3, USP39 (UniProt Q53GS9)
T3 sequence (whole entry): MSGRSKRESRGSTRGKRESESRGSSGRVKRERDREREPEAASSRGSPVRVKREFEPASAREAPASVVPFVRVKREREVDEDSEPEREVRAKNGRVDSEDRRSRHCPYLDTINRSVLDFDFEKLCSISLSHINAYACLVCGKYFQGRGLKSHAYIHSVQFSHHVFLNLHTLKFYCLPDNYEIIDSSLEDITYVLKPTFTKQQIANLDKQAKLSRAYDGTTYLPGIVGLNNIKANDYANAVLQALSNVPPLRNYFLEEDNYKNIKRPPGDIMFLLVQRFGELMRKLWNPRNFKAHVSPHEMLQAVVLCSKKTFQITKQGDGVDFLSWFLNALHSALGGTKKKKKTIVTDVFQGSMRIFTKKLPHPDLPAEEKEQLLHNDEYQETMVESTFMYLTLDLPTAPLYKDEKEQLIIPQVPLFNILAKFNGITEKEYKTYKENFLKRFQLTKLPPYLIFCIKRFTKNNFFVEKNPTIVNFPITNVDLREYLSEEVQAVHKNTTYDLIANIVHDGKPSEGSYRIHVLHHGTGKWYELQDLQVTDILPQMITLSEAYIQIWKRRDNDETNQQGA
Procedure, shortened: as §1

USP4 = target: T4, USP4 (UniProt Q13107)
T4 sequence (whole entry): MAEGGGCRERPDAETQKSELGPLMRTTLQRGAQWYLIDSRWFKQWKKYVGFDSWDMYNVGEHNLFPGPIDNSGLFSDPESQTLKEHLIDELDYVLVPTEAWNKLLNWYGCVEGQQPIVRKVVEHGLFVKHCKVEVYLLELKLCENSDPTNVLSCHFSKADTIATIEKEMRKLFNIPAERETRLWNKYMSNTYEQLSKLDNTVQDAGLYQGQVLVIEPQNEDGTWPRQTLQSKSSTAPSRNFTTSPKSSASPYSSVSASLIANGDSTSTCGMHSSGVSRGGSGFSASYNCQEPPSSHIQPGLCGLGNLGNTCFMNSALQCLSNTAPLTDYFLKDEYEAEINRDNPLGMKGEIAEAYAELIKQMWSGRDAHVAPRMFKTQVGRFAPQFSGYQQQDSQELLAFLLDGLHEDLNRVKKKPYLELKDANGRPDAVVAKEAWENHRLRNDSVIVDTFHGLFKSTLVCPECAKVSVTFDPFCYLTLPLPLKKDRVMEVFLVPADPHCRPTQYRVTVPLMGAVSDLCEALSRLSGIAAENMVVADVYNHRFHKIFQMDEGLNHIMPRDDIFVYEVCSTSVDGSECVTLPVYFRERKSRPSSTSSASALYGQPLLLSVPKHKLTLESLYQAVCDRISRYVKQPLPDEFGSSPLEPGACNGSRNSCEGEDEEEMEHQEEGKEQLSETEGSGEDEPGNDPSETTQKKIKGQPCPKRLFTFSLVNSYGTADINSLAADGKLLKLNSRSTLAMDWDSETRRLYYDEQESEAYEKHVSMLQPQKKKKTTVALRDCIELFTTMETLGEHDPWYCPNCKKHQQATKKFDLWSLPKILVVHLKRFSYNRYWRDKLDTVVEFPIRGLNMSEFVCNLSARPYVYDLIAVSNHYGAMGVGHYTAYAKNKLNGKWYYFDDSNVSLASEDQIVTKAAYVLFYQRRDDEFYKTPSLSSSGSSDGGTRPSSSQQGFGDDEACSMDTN
Procedure, shortened: as §1

Measured: log2 ratio of Biotin-Ahx-Ub-VS probe labelling

USP34, sequence (Q70CQ2 whole entry, the tested form may be a part): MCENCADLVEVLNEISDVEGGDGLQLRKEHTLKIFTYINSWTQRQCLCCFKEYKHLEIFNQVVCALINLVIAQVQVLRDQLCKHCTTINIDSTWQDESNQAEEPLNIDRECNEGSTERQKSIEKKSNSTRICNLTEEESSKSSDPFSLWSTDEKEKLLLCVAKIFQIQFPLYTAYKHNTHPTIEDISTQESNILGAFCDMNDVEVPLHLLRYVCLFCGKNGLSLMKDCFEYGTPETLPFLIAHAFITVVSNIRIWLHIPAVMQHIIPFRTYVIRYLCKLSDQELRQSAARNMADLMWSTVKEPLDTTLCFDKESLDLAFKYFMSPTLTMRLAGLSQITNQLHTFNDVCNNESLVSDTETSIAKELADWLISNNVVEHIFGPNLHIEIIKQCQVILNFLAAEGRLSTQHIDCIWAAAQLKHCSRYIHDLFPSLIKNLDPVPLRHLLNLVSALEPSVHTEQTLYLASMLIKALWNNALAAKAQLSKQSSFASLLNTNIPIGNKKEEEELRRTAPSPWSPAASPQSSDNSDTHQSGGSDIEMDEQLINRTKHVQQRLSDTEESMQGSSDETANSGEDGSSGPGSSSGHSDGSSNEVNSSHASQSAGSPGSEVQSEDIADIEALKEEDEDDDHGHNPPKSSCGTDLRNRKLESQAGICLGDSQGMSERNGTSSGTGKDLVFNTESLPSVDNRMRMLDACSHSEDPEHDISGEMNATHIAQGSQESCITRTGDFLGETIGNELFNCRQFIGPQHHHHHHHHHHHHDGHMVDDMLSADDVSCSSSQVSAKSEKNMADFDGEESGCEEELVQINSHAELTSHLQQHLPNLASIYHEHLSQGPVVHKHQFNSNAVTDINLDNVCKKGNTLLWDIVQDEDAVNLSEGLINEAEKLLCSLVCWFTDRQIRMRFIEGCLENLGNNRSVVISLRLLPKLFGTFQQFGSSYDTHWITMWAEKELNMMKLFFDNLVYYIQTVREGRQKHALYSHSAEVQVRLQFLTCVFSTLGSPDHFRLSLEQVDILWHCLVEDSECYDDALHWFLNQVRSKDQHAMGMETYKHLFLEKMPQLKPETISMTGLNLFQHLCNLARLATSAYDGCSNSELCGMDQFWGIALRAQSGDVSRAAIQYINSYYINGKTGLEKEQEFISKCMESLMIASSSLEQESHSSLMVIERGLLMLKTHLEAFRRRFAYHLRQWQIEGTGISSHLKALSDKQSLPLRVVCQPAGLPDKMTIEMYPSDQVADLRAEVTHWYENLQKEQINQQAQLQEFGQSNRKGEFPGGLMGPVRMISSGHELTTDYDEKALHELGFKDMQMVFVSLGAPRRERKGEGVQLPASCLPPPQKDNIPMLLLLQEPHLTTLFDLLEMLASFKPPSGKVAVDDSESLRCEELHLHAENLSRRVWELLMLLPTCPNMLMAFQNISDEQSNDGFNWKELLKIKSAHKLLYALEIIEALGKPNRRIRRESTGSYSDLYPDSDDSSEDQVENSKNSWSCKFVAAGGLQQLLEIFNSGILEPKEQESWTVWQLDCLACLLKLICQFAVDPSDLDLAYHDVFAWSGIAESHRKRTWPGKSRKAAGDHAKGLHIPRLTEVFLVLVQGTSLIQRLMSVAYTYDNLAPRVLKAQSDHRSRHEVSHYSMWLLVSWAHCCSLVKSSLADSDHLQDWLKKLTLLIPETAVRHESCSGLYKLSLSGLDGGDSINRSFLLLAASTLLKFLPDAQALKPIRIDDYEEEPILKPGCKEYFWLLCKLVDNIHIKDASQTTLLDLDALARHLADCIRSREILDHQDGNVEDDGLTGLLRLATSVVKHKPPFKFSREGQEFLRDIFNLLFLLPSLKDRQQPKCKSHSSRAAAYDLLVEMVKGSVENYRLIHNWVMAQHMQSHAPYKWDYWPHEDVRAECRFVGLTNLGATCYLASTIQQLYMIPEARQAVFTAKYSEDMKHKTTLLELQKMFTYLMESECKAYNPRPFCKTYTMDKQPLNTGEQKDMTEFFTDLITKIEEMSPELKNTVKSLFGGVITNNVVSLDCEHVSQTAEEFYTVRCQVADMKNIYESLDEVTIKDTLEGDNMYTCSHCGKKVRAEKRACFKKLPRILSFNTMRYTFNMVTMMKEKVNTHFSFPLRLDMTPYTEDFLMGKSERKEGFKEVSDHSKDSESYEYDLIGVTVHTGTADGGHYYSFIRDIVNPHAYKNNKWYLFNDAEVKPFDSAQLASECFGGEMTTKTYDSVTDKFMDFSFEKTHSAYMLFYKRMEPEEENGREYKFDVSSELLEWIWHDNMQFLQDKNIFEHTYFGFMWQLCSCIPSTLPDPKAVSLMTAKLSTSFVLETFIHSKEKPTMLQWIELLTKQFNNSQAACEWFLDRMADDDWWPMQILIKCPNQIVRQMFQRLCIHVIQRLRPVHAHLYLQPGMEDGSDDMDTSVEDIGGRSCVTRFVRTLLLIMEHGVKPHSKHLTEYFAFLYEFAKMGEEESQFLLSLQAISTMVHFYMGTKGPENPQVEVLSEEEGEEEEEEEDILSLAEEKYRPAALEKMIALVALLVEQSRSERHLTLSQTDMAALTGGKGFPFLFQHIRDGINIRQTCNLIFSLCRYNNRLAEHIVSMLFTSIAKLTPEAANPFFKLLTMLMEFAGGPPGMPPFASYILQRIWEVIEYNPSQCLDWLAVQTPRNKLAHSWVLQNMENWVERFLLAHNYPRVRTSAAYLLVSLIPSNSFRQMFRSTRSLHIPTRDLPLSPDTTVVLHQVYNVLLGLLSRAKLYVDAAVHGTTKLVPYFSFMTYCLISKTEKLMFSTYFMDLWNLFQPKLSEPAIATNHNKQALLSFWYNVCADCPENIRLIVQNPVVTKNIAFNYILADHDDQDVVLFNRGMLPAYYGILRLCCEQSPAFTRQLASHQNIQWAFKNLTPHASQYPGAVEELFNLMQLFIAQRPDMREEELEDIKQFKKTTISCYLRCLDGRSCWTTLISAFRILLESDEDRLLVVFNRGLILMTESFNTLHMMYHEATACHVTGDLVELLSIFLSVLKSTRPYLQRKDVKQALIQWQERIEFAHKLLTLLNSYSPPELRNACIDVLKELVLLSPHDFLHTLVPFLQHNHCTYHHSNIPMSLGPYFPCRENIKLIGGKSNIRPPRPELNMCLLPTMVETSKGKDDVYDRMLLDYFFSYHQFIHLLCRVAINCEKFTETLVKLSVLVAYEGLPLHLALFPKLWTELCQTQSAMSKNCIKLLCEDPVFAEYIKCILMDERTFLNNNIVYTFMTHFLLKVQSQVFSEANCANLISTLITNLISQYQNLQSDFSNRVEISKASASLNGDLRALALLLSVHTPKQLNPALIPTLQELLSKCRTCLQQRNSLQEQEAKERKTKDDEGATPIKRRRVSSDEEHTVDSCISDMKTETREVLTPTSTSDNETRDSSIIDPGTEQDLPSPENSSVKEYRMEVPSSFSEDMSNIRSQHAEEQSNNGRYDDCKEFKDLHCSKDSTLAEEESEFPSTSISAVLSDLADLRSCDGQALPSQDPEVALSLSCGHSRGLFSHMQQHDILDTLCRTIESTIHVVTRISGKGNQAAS

Cc1ccc(CC(NC(=O)CCl)c2ccccn2)cc1.Cl (stereo not given)
inactive: USP34 -0.162 | USP36 0.13 | USP38 -0.114 | USP39 -0.181 | USP4 0.169
